Laboratory results reported in PubChem BioAssay (Tox21).
Inconclusive results are not listed. Active and inactive are the calls of the source. Unless noted, calls come from the whole dose curve; as a rule, active = well fitted curve in the direction sought with a large enough effect in the repeat runs; inconclusive = weak or mixed curves; inactive = no such curve, though single readings can be large; an effect the other way counts as inactive or inconclusive.

How the values were obtained:
[1] = qHTS assay to identify small molecule agonists of the peroxisome proliferator-activated receptor delta (PPARd) signaling pathway - cell viability counter screen (AID 743211); note: nearly all actives have a fitted effect of over 55% in size
In short: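 Following 5 h plating at 37 C and 5% CO2, PPARd UAS-bla HEK293H cells took up test compounds for 17 h. Viability was quantified by luminescence 30 min after CellTiter-Glo addition at room temperature.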

[2] = qHTS assay to identify small molecule antagonists of the peroxisome proliferator-activated receptor delta (PPARd) signaling pathway - cell viability counter screen (AID 743213); note: nearly all actives have a fitted effect of over 50% in size
In short: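 Viability counter-screen, qHTS format: PPARd-bla HEK293H, L165041 300 nM final, 17 h compound exposure at 37 C, CellTiter-Glo luminescence after 30 min RT.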

[3] = molecular target: Peroxisome proliferator-activated receptor delta (Homo sapiens) (UniProt Q03181); assay: qHTS assay to identify small molecule antagonists of the peroxisome proliferator-activated receptor delta (PPARd) signaling pathway (AID 743215; active = well fitted inhibition curve with a large enough effect in the signal ratio in the repeat runs, not every such curve was filed as active; the % refers to the signal ratio;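 note: cells stimulated with agonist L165041 at 300 nM final during compound exposure; series mostly up to about 62 µM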)
In short: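 Cells: HEK293H with a UAS-driven beta-lactamase reporter responsive to PPARd. Compounds were co-added with L165041 (300 nM, final) and incubated 17 h at 37 C before a 2 h room-temperature FRET substrate step and fluorescence reading.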

[4] = molecular target: Bile acid receptor (Homo sapiens) (UniProt Q96RI1); assay: qHTS assay to identify small molecule antagonists of the farnesoid-X-receptor (FXR) signaling pathway (AID 743217; active = well fitted inhibition curve with a large enough effect in the signal ratio in the repeat runs, not every such curve was filed as active; the % refers to the signal ratio)
In short: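 Cells carrying a UAS-driven beta-lactamase reporter (GeneBLAzer FXR-UAS-bla HEK 293T) were plated and rested 5 h at 37 °C. Compounds in DMSO were added alongside chenodeoxycholic acid agonist at 50 uM final and left 16 h at 37 °C before FRET substrate readout.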

[5] = qHTS assay to identify small molecule agonists of the farnesoid-X-receptor (FXR) signaling pathway - cell viability counter screen (AID 743218); note: nearly all actives have a fitted effect of over 45% in size
In short: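 Cells were seeded, left 5 h at 37 C and 5% CO2, then dosed with compound in DMSO for 16 h. After the beta-lactamase FRET read, CellTiter-Glo was added and luminescence measured 30 min later.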

[6] = molecular target: Bile acid receptor (Homo sapiens) (UniProt Q96RI1); assay: qHTS assay to identify small molecule agonists of the farnesoid-X-receptor (FXR) signaling pathway (AID 743220; active = well fitted activation curve with a large enough effect in the signal ratio in the repeat runs, not every such curve was filed as active; the % refers to the signal ratio)
In short: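 FXR-UAS-bla HEK 293T cells carrying a UAS-driven beta-lactamase reporter were plated for 5 h at 37C/5% CO2, then exposed to DMSO-dissolved Tox21 10K compounds for 16 h at 37C. A LiveBLAzer B/G FRET substrate was loaded for 2 h at room temperature before fluorescence reading.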

[7] = qHTS assay to identify small molecule antagonists of the farnesoid-X-receptor (FXR) signaling pathway - cell viability counter screen (AID 743221; active = well fitted cell-killing curve with a large enough effect in the repeat runs, not every such curve was filed as active; note: nearly all actives have a fitted effect of over 50% in size)
In short: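 Compound effects on cell number were measured as CellTiter-Glo luminescence in HEK 293T cells expressing FXR-UAS-bla, after 16 h at 37 C with 50 uM CDCA (final).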

[8] = molecular target: Vitamin D3 receptor (Homo sapiens) (UniProt P11473); assay: qHTS assay to identify small molecule agonists of the vitamin D receptor (VDR) signaling pathway (AID 743222; calls by dose curve)
In short: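 Cells carrying a VDR-driven beta-lactamase reporter are seeded at 2,000 per well and rested 4 h. Compounds in DMSO are added for 16 h at 37C, and FRET substrate fluorescence is measured after 2 h at room temperature.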

[9] = molecular target: Peroxisome proliferator-activated receptor delta (Homo sapiens) (UniProt Q03181); assay: qHTS assay to identify small molecule agonists of the peroxisome proliferator-activated receptor delta (PPARd) signaling pathway (AID 743212; calls by dose curve)
In short: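 Tox21 library screened in GeneBLAzer PPARd UAS-bla HEK293H cells. After compound treatment at 37 C, a FRET-based beta-lactamase substrate was applied for 2 h and fluorescence recorded.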

[10] = molecular target: Vitamin D3 receptor (Homo sapiens) (UniProt P11473); assay: qHTS assay to identify small molecule antagonists of the vitamin D receptor (VDR) signaling pathway (AID 743223; active = well fitted inhibition curve with a large enough effect in the signal ratio in the repeat runs, not every such curve was filed as active; the % refers to the signal ratio)
In short: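 Beta-lactamase activity in VDR-bla cells is measured by FRET substrate fluorescence (2 h, room temperature) after cells spend 16 h at 37C with test compound and 3 nM final 1alpha,25-dihydroxyvitamin D3.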

Measured: Potency

Sequence of Bile acid receptor (Homo sapiens) (Q96RI1 whole entry, looked up): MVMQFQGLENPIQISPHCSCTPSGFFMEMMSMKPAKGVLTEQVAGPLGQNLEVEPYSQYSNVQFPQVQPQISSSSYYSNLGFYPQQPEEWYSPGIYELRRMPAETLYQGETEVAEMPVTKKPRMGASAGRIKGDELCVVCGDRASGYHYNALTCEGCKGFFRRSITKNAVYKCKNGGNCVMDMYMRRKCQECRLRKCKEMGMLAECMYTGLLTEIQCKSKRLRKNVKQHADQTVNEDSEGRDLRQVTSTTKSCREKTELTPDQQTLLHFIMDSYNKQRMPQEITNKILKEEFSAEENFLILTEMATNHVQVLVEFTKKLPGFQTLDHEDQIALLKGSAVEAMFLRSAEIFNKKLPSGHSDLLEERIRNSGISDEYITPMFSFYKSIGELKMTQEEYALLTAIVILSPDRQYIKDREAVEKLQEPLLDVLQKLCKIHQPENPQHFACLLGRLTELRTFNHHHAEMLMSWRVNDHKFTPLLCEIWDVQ
Sequence of Vitamin D3 receptor (Homo sapiens) (P11473 whole entry, looked up): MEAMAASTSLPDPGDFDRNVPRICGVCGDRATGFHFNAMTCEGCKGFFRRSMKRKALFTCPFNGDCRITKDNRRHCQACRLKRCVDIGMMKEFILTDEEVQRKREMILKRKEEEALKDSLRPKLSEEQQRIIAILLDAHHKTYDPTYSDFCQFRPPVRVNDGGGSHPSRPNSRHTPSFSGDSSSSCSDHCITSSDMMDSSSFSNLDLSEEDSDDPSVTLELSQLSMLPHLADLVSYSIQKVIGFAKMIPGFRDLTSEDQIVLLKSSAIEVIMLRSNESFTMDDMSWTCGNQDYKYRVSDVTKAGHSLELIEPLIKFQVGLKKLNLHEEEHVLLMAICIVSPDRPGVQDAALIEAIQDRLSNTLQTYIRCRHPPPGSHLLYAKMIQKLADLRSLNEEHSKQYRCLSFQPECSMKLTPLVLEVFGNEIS
Sequence of Peroxisome proliferator-activated receptor delta (Homo sapiens) (Q03181 whole entry, looked up): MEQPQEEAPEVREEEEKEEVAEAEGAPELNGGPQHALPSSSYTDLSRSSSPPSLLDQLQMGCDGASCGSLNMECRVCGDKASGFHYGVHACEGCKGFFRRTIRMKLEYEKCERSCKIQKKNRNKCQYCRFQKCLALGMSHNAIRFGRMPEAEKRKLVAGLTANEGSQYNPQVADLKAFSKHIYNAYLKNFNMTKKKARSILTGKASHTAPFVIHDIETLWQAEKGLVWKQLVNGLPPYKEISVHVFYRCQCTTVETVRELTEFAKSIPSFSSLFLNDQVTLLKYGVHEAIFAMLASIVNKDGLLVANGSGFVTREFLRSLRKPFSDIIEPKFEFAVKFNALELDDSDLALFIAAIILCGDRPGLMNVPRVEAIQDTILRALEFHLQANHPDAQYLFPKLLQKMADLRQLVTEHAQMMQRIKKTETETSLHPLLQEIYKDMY

CCN(CC)CC1CCCCN1CC(=O)N1c2ccccc2C(=O)Nc2cccnc21 (configuration not stated)
not listed: [9] | [10]
inactive: all other assays above

Cc1nc(N)nc(N)c1-c1ccc(Cl)c(Cl)c1
inactive: [1] | [9] | [3] | [6]

CCCCNCCCC
not listed: [2] | [4] | [6]
inactive: all other assays above

CCN[C@H]1CN(CCCOC)S(=O)(=O)c2sc(S(N)(=O)=O)cc21
not listed: [4] | [6] | [9]
inactive: all other assays above

CC(C)C(=O)OC/C=C/c1ccccc1
not listed: [2] | [10]
inactive: all other assays above

O=C(O)c1cccc(Cl)c1Cl
inactive: [1] | [9] | [3] | [5] | [7] | [8]

CCC(=O)O[C@]1(C(=O)SCF)[C@H](C)C[C@H]2[C@@H]3C[C@H](F)C4=CC(=O)C=C[C@]4(C)[C@@]3(F)[C@@H](O)C[C@@]21C
inactive: [1] | [9] | [3] | [5] | [7] | [8]

CCCCCCCCCCCCCCCCOP(=O)([O-])OCC[N+](C)(C)C
inactive: [1] | [9] | [3] | [7] | [8] | [10]

COc1cc(Cl)ccc1Cl
not listed: [2] | [4] | [6]
inactive: all other assays above

COC(=O)c1ccc2cc(C(=O)OC)ccc2c1
inactive: [1] | [9] | [5] | [7]

CCOC(=O)C(Br)c1ccccc1 (configuration not stated)
inactive: [1] | [2] | [3] | [5] | [7] | [8]

C[C@]12C(=O)OC(=O)[C@H]1[C@H]1C=C[C@@H]2C1
inactive: [1] | [9] | [5] | [7] | [8] | [10]

Cc1ncc(CO)c(CN)c1O
inactive: [1] | [2] | [3] | [5] | [7]

C=CCCC=C
not listed: [2] | [8] | [10]
inactive: all other assays above

Cc1cccc(C)c1NC(=O)CN1CCCCCC1
not listed: [4] | [6] | [9]
inactive: all other assays above

O=C1N(c2ccccc2)c2ccccc2C1(Cc1ccncc1)Cc1ccncc1
inactive: [1] | [9] | [3] | [7] | [8]

CC(CNC1CCCCC1)OC(=O)c1ccccc1 (configuration not stated)
inactive: [1] | [2] | [3] | [5] | [6] | [7]

OCC(CBr)(CBr)CBr
inactive: [1] | [9] | [3] | [5] | [7] | [8]

O=C(O[C@@H](C(=O)O)[C@@H](OC(=O)c1ccccc1)C(=O)O)c1ccccc1
inactive: [1] | [2] | [3] | [5] | [7]

Cc1cc(NS(=O)(=O)c2ccc(N)cc2)nc(C)n1
inactive: [1] | [2] | [3] | [5] | [7]

Cc1c(N)cccc1N
inactive: [1] | [2] | [3] | [5] | [7] | [8]

CN(CC1(C)CCCO1)S(=O)(=O)c1ccc(Cl)c(S(N)(=O)=O)c1 (configuration not stated)
not listed: [8] | [9] | [10]
inactive: all other assays above

O=[N+]([O-])c1nccn1CO[C@@H](CO)[C@H](O)CO
not listed: [8] | [9] | [10]
inactive: all other assays above

CCN(CCCc1ccccc1)CCCc1ccccc1
not listed: [2]
inactive: all other assays above

Cc1c(C(=O)NCCO)[n+](=O)c2ccccc2n1[O-]
inactive: [1] | [2] | [3] | [5] | [7] | [8]

C=CCc1cc(OC)c(O)c(C(=O)NCCO)c1
not listed: [3] | [9]
inactive: all other assays above

OCCN(CCO)c1ccccc1
not listed: [3] | [9]
inactive: all other assays above

CCC/C=C/CO
not listed: [3] | [4] | [9]
inactive: all other assays above

CCCCNc1cc(C(=O)O)cc(S(N)(=O)=O)c1Oc1ccccc1
inactive: [1] | [2] | [5] | [7] | [8]

CCCNC(C)C(=O)Nc1c(C)csc1C(=O)OC (configuration not stated)
inactive: [1] | [2] | [5] | [7] | [8] | [10]

O=C1CCN(c2ccccc2)N1
inactive: [1] | [2] | [4] | [6] | [7]

COC(=O)c1ccc(OC)cc1
inactive: [1] | [2] | [5] | [6] | [8]

C=O
inactive: [1] | [2] | [5] | [7] | [8] | [10]

CC(C)NCC(O)COc1ccc(CCOCC2CC2)cc1 (configuration not stated)
inactive: [1] | [2] | [5] | [7] | [8] | [10]

CC1(O)CSC(C)(O)CS1 (configuration not stated)
inactive: [1] | [2] | [5] | [6] | [7]

CC(=O)Oc1cc(C(C)C)c(OCCN(C)C)cc1C
inactive: [1] | [2] | [5] | [7]

CC1=C2[C@H](/C=C(\C)C(=O)O)CC[C@@H](C)[C@H]2CC1
inactive: [1] | [2] | [5] | [6] | [7]

C=CC1CO1 (configuration not stated)
inactive: [1] | [2] | [5] | [7]

NC(=O)Cc1cccc(C(=O)c2ccccc2)c1N
not listed: [3] | [7] | [9]
inactive: all other assays above

Cc1ccc(C(C)C)cc1O
inactive: [1] | [2] | [5] | [7]

O=C1CCC(C2CCCCC2)CC1
not listed: [4] | [5] | [9]
inactive: all other assays above

OCCN(CCO)CCN(CCO)CCO
inactive: [1] | [2] | [5] | [7] | [8]

CCOc1ccc2nc(N)sc2c1
inactive: [1] | [2] | [5] | [7]

CC1=NN(c2cc(Cl)c(S(=O)(=O)O)cc2Cl)C(=O)C1N=Nc1ccc(S(=O)(=O)O)cc1 (configuration not stated)
inactive: [1] | [2] | [5] | [7] | [8]

CCCNC(C)(C)COC(=O)c1ccccc1
not listed: [4] | [6] | [9]
inactive: all other assays above

FC(F)(F)c1ccccc1
inactive: [1] | [2] | [3] | [5] | [7] | [10]

CCCCCCC
inactive: [1] | [2] | [4] | [5] | [6] | [7]

Cc1onc(-c2ccccc2)c1C(=O)Cl
inactive: [1] | [2] | [5] | [6] | [7]

Oc1ccccc1F
not listed: [3] | [9]
inactive: all other assays above

CC(=O)O[C@H]1CC[C@@]2(C)C(=CC[C@@H]3[C@@H]2CC[C@]2(C)C(C(C)=O)=CC[C@@H]32)C1
inactive: [1] | [2] | [5] | [7] | [8]

C=CCCCCCCCCO
inactive: [1] | [2] | [5] | [7]

CC1=C(CC(=O)O)c2cc(F)ccc2/C1=C\c1ccc(S(C)(=O)=O)cc1
inactive: [1] | [2] | [5] | [7]

COC(C)CCO (configuration not stated)
inactive: [1] | [2] | [5] | [7] | [8] | [10]

CCCS(=O)c1ccc2nc(NC(=O)OC)[nH]c2c1 (configuration not stated)
inactive: [1] | [2] | [5] | [6] | [7] | [8]

CCCOCCC
inactive: [1] | [2] | [5] | [7] | [8]

CC(C)C[C@H](NC(=O)OCC1c2ccccc2-c2ccccc21)C(=O)O
inactive: [1] | [2] | [4] | [5] | [6] | [7]

CCCCCCn1c(=O)c2c(ncn2C)n(C)c1=O
inactive: [1] | [2] | [5] | [7]

ClC(Cl)Cl
inactive: [1] | [2] | [4] | [5] | [6] | [7]

CCCCC1CCC(=O)O1 (configuration not stated)
inactive: [1] | [2] | [5] | [7]

O=C1CCCCCCCCCCC(=O)OCCO1
inactive: [1] | [2] | [5] | [7] | [10]

CCCCCOc1ccc(C2SC(=O)NC2=O)cc1OCC (configuration not stated)
inactive: [1] | [2] | [5] | [7]

CC(C)(C)c1ccc(OC(=O)c2ccccc2O)cc1
inactive: [1] | [2] | [4] | [5] | [6] | [7]

CCOc1ccccc1N
inactive: [1] | [2] | [5] | [7] | [8]

O=c1oc2c(O)c(O)cc3c(=O)oc4c(O)c(O)cc1c4c23
not listed: [3] | [9] | [10]
inactive: all other assays above

Cc1ccc(C=O)s1
inactive: [9] | [2] | [3] | [5] | [7]

Cc1cc2nc(N)sc2cc1C
inactive: [1] | [5] | [6] | [7] | [8] | [10]

COc1ccc2nc(NC(=O)Nc3ccccc3)sc2c1
inactive: [1] | [2] | [5] | [7] | [10]
